Mito fusion act: qHTS Assay for Small Molecule Inhibitors of Mitochondrial Division or Activators of Mitochondrial Fusion; S. cerevisiae fusion-defective mutant growth rescue, CellTiterGlo 48 h; Potency, µM (top dose mostly 46.1 µM), for the others: top-dose growth rescue (activation), actives largely listed as activators; actives 0.23% (n = 320,000); AID 485298, 2010; further: % of control where 0% means no effect; nearly all actives have a fitted effect of over 45% in size
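S. cerevisiae fusion-defective temperature-sensitive mutants (e.g. fzo1-1, mgm1-5) grown 48 h at 37C in YPEG (ethanol/glycerol non-fermentable) medium with 23 nl compound per well; growth rescue read as CellTiterGlo luminescence.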
GLP1R cytotox: qHTS of GLP-1 Receptor Inverse Agonists: Cytotox Screen; actives 0.13% (n = 410,000); HEK293 cAMP-luciferase reporter cells, luminescence, 24 h; Potency, µM (top dose mostly 38.3 µM), without a hit: at the highest dose activity change, negative = inhibition, most hits filed as inhibitors;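 further: loss of luciferase light is scored as toxicity; on the % scale 0 is the no-effect control and ±100 the full control effect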
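Seeding density was 200 cells/uL; after overnight-length (12 h) culture, 23 nL compounds went on for 24 h at 37 °C. Readout used a luciferase detection reagent, luminescence taken after 12 min at room temperature.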
GLP-1R inv ag: qHTS of GLP-1 Receptor Inverse Agonists (Inhibition Mode) | Glucagon-like peptide 1 receptor (Homo sapiens), P43220 | HEK293 GLP-1R CRE-luciferase, luminescence, 24 h; GLP-1R form is constitutively active | Potency, µM (titrated, usually from 38.3 µM), for inactives: top-dose activity change, negative = inhibition, hits mostly inhibitors | actives 1.6% (n = 410,000) | AID 624417, 2012; further: on the % scale 0 is the no-effect control and ±100 the full control effect; nearly all actives have a fitted effect of over 55% in size
Target sequence (P43220 whole entry, looked up): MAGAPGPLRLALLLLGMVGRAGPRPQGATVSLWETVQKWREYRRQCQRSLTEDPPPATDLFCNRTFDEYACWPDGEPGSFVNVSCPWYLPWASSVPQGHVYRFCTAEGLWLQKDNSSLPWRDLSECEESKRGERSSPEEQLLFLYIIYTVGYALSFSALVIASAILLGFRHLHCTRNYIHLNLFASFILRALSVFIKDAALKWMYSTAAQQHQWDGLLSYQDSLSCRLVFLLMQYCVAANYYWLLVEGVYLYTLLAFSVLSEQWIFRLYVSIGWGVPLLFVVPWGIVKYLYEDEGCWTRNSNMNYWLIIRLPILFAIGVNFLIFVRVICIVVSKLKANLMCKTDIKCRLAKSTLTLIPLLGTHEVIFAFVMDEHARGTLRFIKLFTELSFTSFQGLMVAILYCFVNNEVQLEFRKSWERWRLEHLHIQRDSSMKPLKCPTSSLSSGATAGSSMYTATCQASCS
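Seeding at 200 cells/uL, 12 h culture, 24 hr compound treatment, then luciferase reagent and a luminescence read; cells are HEK293 stably expressing a constitutively active GLP-1R plus cAMP-responsive luciferase.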
BRCA1 expr up: qHTS Assay to Identify Small Molecule Activators of BRCA1 Expression; actives 1.1% (n = 380,000); AID 624202, 2012; Potency, µM (series often up to 46.1 µM), inactives show at the highest dose activation, actives largely listed as activators; MCF7-BRCA1-FFLuc reporter, luminescence, 48 h; response scale: scaled: vehicle 0%, 10 µM genistein 100%; further: nearly all actives have a fitted effect of over 80% in size
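MCF7-BRCA1-FFLuc, 2000 cells/well; 2 h attach, 37 °C/5% CO2; compound 48 h; luciferase substrate 15 min; luminescence end-point. Norm. to genistein 10 microM max activation and DMSO; concentration-response curves fitted.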
GLP-1R agonist: qHTS of GLP-1 Receptor Agonists; Glucagon-like peptide 1 receptor (Homo sapiens), P43220; HEK293 GLP-1R CRE-luciferase, luminescence, 4-6 h; cells express a hypersensitive GLP-1R form; Potency, µM (doses to about 45.6 µM), for inactives: top-dose activation, hits mostly activators; actives 0.007% (n = 380,000); AID 624172, 2012; further: % of control where 0% means no effect
Numbers without * were called inactive; ? = inconclusive; . = no result shown. Shown are actives, neighbours in structure and some others; about 2.8% of the full set was active somewhere. The call rests on the fitted dose curve; in most records, active means well fitted curve in the direction sought with a large enough effect; inconclusive means small, poorly fitted or top-dose-only effect, or another doubt; inactive means no such curve, though single readings can be large; an effect the other way counts as inactive or inconclusive. Potency means the concentration at half of the fitted maximal effect.

SMILES	Mito fusion act	GLP1R cytotox	GLP-1R inv ag	BRCA1 expr up	GLP-1R agonist
COc1ccc(O)c(C(=O)CC(=O)c2ccncc2)c1	.	7%	36%	5.6µM*	23%
CC(C)CCOc1ccc(/C=C2\CCn3c2nc2cc(C(=O)O)ccc2c3=O)cc1	3%	-11%	-1%	22%	-1%
CCc1cccc(NC(=O)c2ccc(CN3C(=O)C(C)=C(c4ccc(OC)cc4)S3(=O)=O)cc2)c1	.	9%	0%	.	.
Cc1ccc(-c2noc(C3CCCN(C(=O)c4ccccc4Br)C3)n2)o1 (centres undefined)	-9%	-15%	3%	10µM*	15%
Cc1cc(C)c2oc(-c3cc(NC(=O)Cc4ccccc4)ccc3Cl)nc2c1	.	-6%	-7%	.	.
Clc1ccc(C(Cn2ccnc2)OCc2c(Cl)cccc2Cl)c(Cl)c1 (centres undefined)	6.3µM*	0%	?	-30%	17%
C/C(=N\Nc1nc(C(C)(C)C)cs1)c1ccccc1	-14%	2%	8.9µM*	44%	-1%
O=C(Nc1ccc2c(c1)Cc1ccccc1-2)c1cccnc1	5%	-2%	-11%	2.8µM*	2%
Cc1ccc(NNC(=O)C(O)(c2cccc(C(F)(F)F)c2)c2cccc(C(F)(F)F)c2)cc1	2%	?	3.2µM*	-97%	-29%
Cc1ccc(-c2nc3ccc(Br)cn3c2Cc2cccc(F)c2)cc1	.	2%	?	3.2µM*	7%
CCOC(=O)c1scc(-c2ccc(C)cc2)c1S(=O)(=O)N1CCN(c2ccccc2F)CC1	.	34%	7.9µM*	.	.
CCOc1ccc(N=C(/C(C(=O)C(=O)N2CCOCC2)=C(/O)c2ccccc2)c2ccccc2)cc1	-2%	2%	-10%	11µM*	-6%
CN(C(=O)c1ccno1)c1nnc(-c2ccccn2)s1	4%	54%	46%	38%	2%
COc1ccc(OC)c(-c2nc(C(=O)NC3CCN(Cc4ccccc4)CC3)cc3c2[nH]c2ccccc23)c1	-4%	-3%	10µM*	-38%	11%
O=C(O)c1ccccc1Nc1ccccc1C(=O)O	3%	1%	12%	4%	3%
Cc1ccc(S(=O)(=O)NCc2c(Cl)cccc2Oc2ccccc2)cc1	2%	1%	?	-36%	5%
CCOC(=O)N1CCC(NC(=O)c2ccc3c(c2)N=C(CC)c2ccccc2S3)CC1	9%	-17%	?	-21%	14%
CC[C@@H]1C(c2ccccc2)=NN(c2ccc(Br)cc2)[C@H]1C(=O)N1CCOC1=O	.	50%	?	-23%	1%
N#CCC(=O)N/N=C/c1cccc(Oc2ccccc2)c1	-2%	-3%	-14%	-11%	13%
Fc1cccc(CSc2ccc(-c3ccc4c(c3)OCO4)nn2)c1	-14%	6%	-13%	83%	-7%
NS(=O)(=O)c1ccc(NC(=S)N2CCN(Cc3ccc(Cl)c(Cl)c3)CC2)cc1	-5%	-4%	8.9µM*	-18%	5%
O=c1cc(-c2ccsc2)oc2ccc(-c3ccc4cc[nH]c4c3)cc12	.	2%	11%	5.6µM*	16%
c1ccc(SCc2nc3ccccc3[nH]2)cc1	-8%	5%	0%	?	5%
Cc1ccc(C(=O)N2CCN(c3ccc(NC(=S)NC(=O)c4cccs4)cc3)CC2)cc1	12%	-8%	8.9µM*	-11%	7%
CCOc1ccc(NC(=O)c2ccccc2NC(=O)CNC2CCCC(C)C2C)cc1 (centres undefined)	.	-2%	?	-22%	-1%
N#Cc1ccc(CSc2nnc(-c3c[nH]c4ccccc34)n2-c2ccccc2)cc1	2%	-28%	6.3µM*	-91%	7%

Assay outcomes deposited in PubChem BioAssay by National Center for Advancing Translational Sciences (NCATS).
